Data on 40 compounds can be found in PubChem BioAssay (NCI).

About 83,000 compounds went through this panel and 20% of them were active in at least one assay; those are over-represented in the sample as a whole.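 Step 1: grow cells in 96-well plates. Step 2: add test compound at a single concentration. Step 3: incubate 48 h. Step 4: record percent growth.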 Calls of active or inactive are those of the source. How the source made its calls: active means growth percent below 10; inactive means the rest.

The subject of the experiment is HL-60(TB) leukemia. In words: NCI-60 one-dose screen, 48 h (100 = growth as untreated, 0 = no growth, -100 = all killed). The settings on record: 10 µM unless noted.
On to `COc1ccc(C2=NN(C(=O)c3cc(OC)c(OC)c(OC)c3)C(c3ccc(N(C)C)cc3)C2)cc1` (stereo not given), for which the growth was -18.4% (active).

As for `c1ccc(-c2nn(-c3ccccc3)[n+](-c3ccccc3-c3ccccc3)n2)cc1`, the growth is -31.4% (active).

Regarding `C=CC(C)C(C)(C)O` (stereo not given), the growth was 97.7% (inactive).

`CCOC(=O)c1cnc2ccc(Br)cc2c1Nc1cccc(S(=O)(=O)NC)c1`: the growth was 119% (inactive).

For the compound `Cc1nc(N)nc(SCc2ccccc2)c1Br`, the growth is 53.2% (inactive).

For the compound `OCCCc1n(Cc2ccc3ccccc3c2)c2ccccc2[n+]1Cc1ccc2ccccc2c1`, the growth is -43.5% (active).

As for `COc1cc2c(c(OC)c1)C1c3cc(OC)ccc3NC(=O)N1CC2` (stereo not given), the growth is 66.3% (inactive).

Consider `CN(C)c1ccc(/C=C/C(=O)c2ccc(NC(N)=O)cc2)cc1`, for which the growth is 87.3% (inactive).

As for `C[Si](C)(C)C(c1ccccc1)c1ccccc1`, the growth is 80.5% (inactive).

Take `COc1ccc(C2Nc3ncnc(N)c3N=C3c4ccccc4C(=O)C32)cc1` (stereo not given): the growth is 58.8% (inactive).

For `CCCc1cc(NC)nc(S(=O)(=O)CC)n1`, the growth was 127% (inactive).

For the compound `Cc1ccc(C2CC(c3cccc(Nc4ccncc4)c3)=NN2c2ccccc2)cc1` (stereo not given), the growth was -56.6% (active).

As for `C#Cc1cccc(NC(=O)Nc2ccccc2NC(=O)CCl)c1`, the growth was 16.8% [8.25 µM] (inactive).

As to `NS(=O)(=O)c1ccc(Cn2c(SCC(=O)N/N=C/c3ccccc3O)nc3ccccc3c2=O)cc1`, the growth is 40.9% (inactive).

For `CCCCCCCCCCNC(=O)CCl`, the growth is 95.8% (inactive).

In the case of `O=C1NC(=Nc2ccc(Cl)cc2)S/C1=C\c1cn(-c2ccccc2)nc1-c1ccccc1`, the growth was 92% (inactive).

For the compound `COc1cc(Nc2c3ccc(Cl)cc3nc3ccc(OC)cc23)c2ncccc2c1`, the growth was 49.5% (inactive).

In the case of `C=C(CBr)[C@@H]1CC[C@]2(C(=O)O)CC[C@]3(C)[C@H](CC[C@@H]4[C@@]5(C)CCC(=O)C(C)(C)[C@@H]5CC[C@]43C)[C@@H]12`, the growth was 71.7% (inactive).

Consider `COc1ccc(-c2nc(/C=N/Nc3cc(C)nc4ccc(Br)cc34)c(C)o2)cc1`, for which the growth is -51.5% (active).

As for `CCOC(CN=Cc1cc(C)c2[nH]c3ccccc3c2c1C)OCC`, the growth was 76.6% (inactive).

Turning to `CC(=O)Nc1nc(C)c(C(=O)N/N=C/c2cccs2)s1`, the growth was 130% (inactive).

As to `COc1ccc(S(=O)(=O)NCCNc2nccc(-c3c(-c4ccccc4)nc4sccn34)n2)cc1`, the growth was 25.4% (inactive).

As to `COc1cc(OC)cc(C(=O)C[n+]2cccc3cc[nH]c32)c1`, the growth is 99% (inactive).

Consider `O=C(COc1cccc(/C=C2\CSc3ccccc3C2=O)c1)c1ccc(Cl)cc1`, for which the growth is -48% (active).

For `OC1CSSC1Cn1cnc2c(Nc3ccc(F)c(Cl)c3)ncnc21` (stereo not given), the growth is 45.8% (inactive).

On to `COc1ccc(OC)c(/C=C/C(=O)c2c(C)nc3ccccc3c2/C=C/c2ccccc2)c1`, for which the growth is 47% (inactive).

Turning to `Cc1ccc(-c2nc(C#N)c(S(=O)(=O)NCCO)o2)cc1`, the growth was -20.1% (active).

On to `Cc1ccccc1NC(=O)Cn1cc(CN2CCN(c3ccnc4cc(Cl)ccc34)CC2)nn1`, for which the growth was 22.2% (inactive).

With `CC(CN(C)C)Oc1ccc(OC(C)CN(C)C)c2c1C(=O)c1ccccc1C2=O` (stereo not given), the growth is 39.2% (inactive).

Consider `COC(=O)c1cc(Br)ccc1O`, for which the growth was 97.8% (inactive).

For `COc1cccc(Cc2cc(-c3ccccc3)nn(CC(=O)c3ccccc3)c2=O)c1`, the growth was 69.4% (inactive).

Turning to `CN(C)c1ccc(/C=c2\s/c(=C\C(=O)C(C)(C)C)[nH]c2=O)cc1`, the growth was 119% (inactive).

Regarding `CCN1CCCC(Nc2cc(C)nc(/N=C(/N)Nc3ccc(Cl)c(Cl)c3)n2)C1` (stereo not given), the growth is -42.7% (active).

For the compound `N#Cc1c(-c2ccc(Cl)cc2)cc(-c2cc(O)ccc2O)nc1N`, the growth is 68.2% (inactive).

For `COC(=O)C1=C(C(=O)ON)[C@@H]2C=C[C@@]1([C@@H](Cc1ccccc1)Nc1ccccc1)O2`, the growth was -3.29% (active).

Take `COc1cc2c(c(OC)c1OC)-c1ccc(NN(C(=O)c3ccccc3)C(=O)c3ccccc3)c(=O)cc1[C@@H](NC(C)=O)CC2` (tested in a mixture with another compound): the growth is -1.35% (active).

Turning to `CCC(CC(C)C)Nc1ccc(NC(CC)CC(C)C)cc1` (stereo not given), the growth is 35.3% (inactive).

Turning to `COc1ccc([C@H]2[C@H](C(=O)Nc3cccnc3)c3ccccc3C(=O)N2c2ccccc2)cc1`, the growth was 90.2% (inactive).

In the case of `C=C1CC2(OC1=O)C(=O)N(C)c1ccc(I)cc12` (stereo not given), the growth is -56.5% (active).

`Cc1ccc2c(C(C[N+](=O)[O-])c3ccccc3)c(-c3ccccc3)[nH]c2c1` (stereo not given): the growth was -10.4% [9.5 µM] (active).
